Test results published in PubChem BioAssay AID624405 (Broad Institute, 2012).
Screen size: about 1,900 compounds; about 250 (13%) were called active. About 4% were inconclusive and are not listed.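 How the source made its calls: active means fitted curve reaches 40% rescue activity at or below the top valid dose, in every test run; inconclusive means test runs disagree, some active and some inactive; inactive means every run misses the threshold or moves the wrong way.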 A selection follows. Results with a measured potency or affinity are listed apart.

Test: rescue of simvastatin-induced ATP loss – cell-based, C2C12 myotubes, ATP luminescence, cherry pick, dose response (AID 624405);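 further: myotubes are challenged with simvastatin at 10 µM to lower ATP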
Conditions: 48 h, scaled: DMSO wells 0, geranylgeraniol wells 100; series mostly up to 19.5 µM

**Q.** Which outcome does the source give for COc1ccc(CN(C)C[C@H]2Oc3ccc(NS(=O)(=O)c4ccc(F)cc4)cc3CC(=O)N([C@@H](C)CO)C[C@@H]2C)cc1 here?
**A.** The outcome was “inactive”.

**Q.** For COC(=O)CCC(=O)Nc1sc(C)c(C)c1C(N)=O, which outcome is on record?
**A.** The outcome was “inactive”.

**Q.** Which outcome does the source give for C[C@@H]1CCCCO[C@@H](CN(C)C(=O)C2CCCCC2)[C@H](C)CN([C@@H](C)CO)C(=O)c2cc(NS(=O)(=O)c3ccccc3)ccc2O1 here?
**A.** The outcome was “inactive”.

**Q.** With COc1ccc(CN2[C@@H]3CNc4ccccc4[C@@H]3[C@@H]2CO)cc1 as the compound, how does the outcome read?
**A.** The outcome was “inactive”.

**Q.** With C[C@@H]1CCCCO[C@H](CN(C)C(=O)NC2CCCCC2)[C@H](C)CN([C@@H](C)CO)C(=O)c2cc(NC(=O)Nc3cccc4ccccc34)ccc2O1 as the compound, how does the outcome read?
**A.** Its outcome is “inactive”.

**Q.** For C[C@H](CO)N1C[C@H](C)[C@@H](CN(C)Cc2ccc(Oc3ccccc3)cc2)Oc2ccc(NC(=O)Cc3cn(C)c4ccccc34)cc2CC1=O, which outcome is on record?
**A.** Its outcome is “inactive”.

**Q.** For O=C(OCC(=O)N1CCOCC1)c1ccccc1SCC(=O)N1CCCC1, which outcome is on record?
**A.** Its outcome is “inactive”.

**Q.** For C[C@H](CO)N1C[C@H](C)[C@@H](CN(C)Cc2ccc(C(F)(F)F)cc2)Oc2ccc(NS(=O)(=O)c3cccs3)cc2CC1=O, which outcome is on record?
**A.** Its outcome is “inactive”.

**Q.** With CC(=O)N1CCN(c2nnnn2-c2ccccc2)CC1 as the compound, how does the outcome read?
**A.** Its outcome is “inactive”.

**Q.** Which outcome does the source give for COCc1cc(C)nc(N2CCN(Cc3ccccc3)CC2)c1C#N here?
**A.** The outcome was “inactive”.

**Q.** For COc1ccc(S(=O)(=O)Nc2ccc3c(c2)C(=O)N([C@@H](C)CO)C[C@@H](C)[C@H](CN(C)C(=O)c2ccccc2)OCCCC[C@@H](C)O3)cc1, which outcome is on record?
**A.** Its outcome is “inactive”.

**Q.** For COc1ccc2[nH]c(=O)c(CN(CCc3ccccc3)C(C)=O)cc2c1, which outcome is on record?
**A.** The outcome was “inactive”.

**Q.** Which outcome does the source give for COc1ccc2[nH]c(=O)c(CNc3ccc(C)c(C)c3)cc2c1 here?
**A.** The outcome was “inactive”.

**Q.** With CC(=O)N1C=CN(C(C)=O)C(c2cn(C)c3ccccc23)C1c1cn(C)c2ccccc12 (stereo not drawn) as the compound, how does the outcome read?
**A.** The outcome was “inactive”.

**Q.** Which outcome does the source give for Cc1cc(C)nc(NC(=NCCc2c[nH]c3ccccc23)NC(=O)c2ccco2)n1 here?
**A.** Its outcome is “inactive”.

**Q.** For O=C(Cc1coc(-c2ccc(F)cc2)n1)Nc1ccccc1, which outcome is on record?
**A.** Its outcome is “inactive”.

**Q.** For CCCCCNC(=O)C1CC=CCC1C(=O)O (stereo not drawn), which outcome is on record?
**A.** Its outcome is “inactive”.

**Q.** For C[C@H]1CN([C@@H](C)CO)C(=O)Cc2cc(NC(=O)CCCCCC(=O)Nc3ccccc3N)ccc2O[C@@H]1CN(C)CC1CCCCC1, which outcome is on record?
**A.** The outcome was “inactive”.

**Q.** With C[C@@H]1CN([C@H](C)CO)C(=O)Cc2cc(NC(=O)CCCCCC(=O)Nc3ccccc3N)ccc2O[C@H]1CN(C)CC1CCCCC1 as the compound, how does the outcome read?
**A.** Its outcome is “inactive”.

**Q.** With COc1ccc(S(=O)(=O)N(C)C[C@@H]2OCCCC[C@H](C)Oc3ccc(NC(=O)Nc4ccc(C(F)(F)F)cc4)cc3C(=O)N([C@@H](C)CO)C[C@@H]2C)cc1 as the compound, how does the outcome read?
**A.** The outcome was “inactive”.

**Q.** With OC[C@H]1[C@@H]2c3ccccc3NC[C@@H]2N1Cc1ccccc1Cl as the compound, how does the outcome read?
**A.** The outcome was “inactive”.

**Q.** With CCOc1ccccc1OCCOc1ccccc1CC as the compound, how does the outcome read?
**A.** The outcome was “inactive”.

**Q.** Which outcome does the source give for COc1ccc(NC(=O)N(C)C[C@@H]2OCCCC[C@@H](C)Oc3ccc(NS(=O)(=O)c4c(C)noc4C)cc3C(=O)N([C@H](C)CO)C[C@H]2C)cc1 here?
**A.** Its outcome is “inactive”.

**Q.** For C[C@@H]1CN([C@@H](C)CO)C(=O)c2cc(NC(=O)Cc3cn(C)c4ccccc34)ccc2O[C@H]1CN(C)S(=O)(=O)c1cccs1, which outcome is on record?
**A.** The outcome was “inactive”.

**Q.** For CC(C)(C)c1cc(C(F)(F)F)c(C#N)c(=O)[nH]1, which outcome is on record?
**A.** Its outcome is “inactive”.

**Q.** With C=CCn1c(COc2ccc(Cl)cc2)nnc1SCC(=O)c1c(N)n(C)c(=O)n(C)c1=O as the compound, how does the outcome read?
**A.** The outcome was “inactive”.

**Q.** With COc1ccc(S(=O)(=O)Nc2ccc3c(c2)CC(=O)N([C@H](C)CO)C[C@@H](C)[C@@H](CN(C)Cc2ccc(C(F)(F)F)cc2)O3)cc1 as the compound, how does the outcome read?
**A.** Its outcome is “inactive”.

**Q.** For CCOC(=O)C1CCN(C=Nc2cc(C)on2)CC1, which outcome is on record?
**A.** The outcome was “inactive”.

**Q.** With COc1ccc(S(=O)(=O)Nc2ccc3c(c2)C(=O)N([C@@H](C)CO)C[C@H](C)[C@@H](CN(C)S(=O)(=O)c2ccc(F)cc2)OCCCC[C@H](C)O3)cc1 as the compound, how does the outcome read?
**A.** The outcome was “inactive”.

**Q.** Which outcome does the source give for NC(=O)C1CCN(Cc2nc3cc(Cl)ccc3c(=O)[nH]2)CC1 here?
**A.** Its outcome is “inactive”.

**Q.** Which outcome does the source give for C[C@@H]1CCCCO[C@@H](CN(C)C(=O)Nc2cccc3ccccc23)[C@H](C)CN([C@@H](C)CO)C(=O)c2cc(NS(=O)(=O)c3ccc(Cl)cc3)ccc2O1 here?
**A.** Its outcome is “inactive”.

**Q.** With CCC/C(=C1/c2ccccc2C(=O)N1c1ccccc1)c1ccc2c(c1)OCCO2 as the compound, how does the outcome read?
**A.** Its outcome is “inactive”.

**Q.** For C[C@H](CO)N1C[C@H](C)[C@@H](CN(C)Cc2ccccc2F)Oc2ncc(C3=CCCCC3)cc2C1=O, which outcome is on record?
**A.** The outcome was “inactive”.

**Q.** Which outcome does the source give for C[C@@H]1CN([C@H](C)CO)C(=O)Cc2cc(NC(=O)Cc3cn(C)c4ccccc34)ccc2O[C@H]1CN(C)Cc1ccc(-c2ccccc2)cc1 here?
**A.** Its outcome is “inactive”.

**Q.** With COc1ccccc1CNc1ncnc2c1nnn2Cc1ccccc1 as the compound, how does the outcome read?
**A.** Its outcome is “inactive”.

**Q.** With COc1ccc(CNc2ncnc3cc(OC)c(OC)cc23)cc1 as the compound, how does the outcome read?
**A.** The outcome was “inactive”.

**Q.** Which outcome does the source give for CC(c1ccco1)N(C(=O)Nc1ccc(Cl)cc1)c1ccccn1 (stereo not drawn) here?
**A.** The outcome was “inactive”.

**Q.** With COc1ccc(-n2nnnc2SCC(=O)N2CCCc3ccccc32)cc1OC as the compound, how does the outcome read?
**A.** The outcome was “inactive”.

**Q.** With COc1ccccc1-c1nnc(SCC(=O)N2CC(C)CC(C)C2)o1 (stereo not drawn) as the compound, how does the outcome read?
**A.** Its outcome is “inactive”.

**Q.** For CNC[C@@H]1Oc2ccc(NC(=O)Nc3ccc(C(F)(F)F)cc3)cc2CC(=O)N([C@@H](C)CO)C[C@@H]1C, which outcome is on record?
**A.** Its outcome is “inactive”.

**Q.** For CCOc1cc(CNCc2ccncc2)cc(Br)c1OCc1ccccc1F, which outcome is on record?
**A.** The outcome was “inactive”.

**Q.** With COc1ccc2c(c1)c(C(=O)OCCN(C)C)c(C)n2C as the compound, how does the outcome read?
**A.** The outcome was “inactive”.

**Q.** For O=C(COc1ccccc1)Nc1ccc(S(=O)(=O)N2CCCC2)cc1, which outcome is on record?
**A.** Its outcome is “inactive”.
